Rows were chosen to be rich in hits. Some 2.6% of all compounds tested hit in one or more screens of this group.
ATXN2 expr inh: ATXN2 expression inhibition. Potency, µM (top dose mostly 57 µM), for the others: at the top dose activity change, negative = inhibition, usual class: inhibitors. HEK-293 ATXN2-luciferase reporter, luminescence, 24 h. 0.72% of 360,000 active; further: potency means the concentration at half of the fitted maximal effect; on the % scale 0 is the no-effect control and ±100 the full control effect; nearly all actives have a fitted effect of over 55% in size
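ATXN2-luciferase reporter cells (luciferase flanked by upstream and downstream ATXN2 gene portions) were treated 24 h at 37 °C with compounds at up to 57 uM. SteadyGlo luminescence gave expression; GF-AFC fluorescence gave viability.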
uPA surface inh: blocks generation of uPA at the cell surface; cell surface uPA generation assay, qHTS; Potency, µM (doses to about 38.3 µM), for inactives: at the top dose activity change, negative = inhibition, actives largely listed as inhibitors; 0.31% of 330,000 active; active means well fitted inhibition curve with a large enough effect; inconclusive means small, poorly fitted or top-dose-only effect; inactive means no such curve, though single readings can be large or run the other way; tested in mouse RAW 264.7 cells; further: potency means the concentration at half of the fitted maximal effect; on the % scale 0 is the no-effect control and ±100 the full control effect; nearly all actives have a fitted effect of over 55% in size
HepG2 viability: HepG2 cytotoxicity, counter-screen for TGF-b inhibitors | HepG2 CAGA-GFP viability, ATP luminescence, 18 h | Potency, µM (top dose mostly 46.1 µM), inactives show at the highest dose activity change, negative = cytotoxicity, usual class: cytotoxic | 0.76% of 410,000 active | AID 588856; further: potency means the concentration at half of the fitted maximal effect
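HepG2 CAGA-GFP cells (1000/well, DMEM with 1% FBS) received compound, then TGF-beta at 500 pg/mL final, and were incubated 18 hours at 37 degrees C. Viability was read by CellTiter-Glo luminescence. Media-only wells were set as complete cell-killing and DMSO as no toxicity.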
S2 tox: viability counter-screen for ATXN expression inhibitors | S2 cells (HEK-293 line with an ATXN2-luciferase reporter) viability, CellTiter-Fluor protease fluorescence, 24 h | Potency, µM (top dose mostly 56.7 µM), actives largely listed as cytotoxic | 0.49% of 400,000 active; further: potency means the concentration at half of the fitted maximal effect; nearly all actives have a fitted effect of over 40% in size
TGFb SMAD3 inh: inhibitors of TGF-b signaling | AID 588855 | 1.2% of 410,000 active | Potency, µM (series often up to 46.1 µM), inactives show at the highest dose activity, negative = inhibition, usual class: inhibitors | HepG2 CAGA-GFP TGF-b/SMAD3 reporter, GFP fluorescence, 18 h; TGF-beta stimulated, 500 pg/mL final; further: potency means the concentration at half of the fitted maximal effect; on the % scale 0 is the no-effect control and ±100 the full control effect; nearly all actives have a fitted effect of over 65% in size
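Using HEPG2 CAGA-GFP reporter cells at 1000 cells/well, we pinned test compounds, stimulated with recombinant TGF-beta (500 pg/mL final) and measured total well GFP after 18 h.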
Giardia kill: kills Giardia lamblia | Giardia lamblia trophozoite viability | activity change, % at 7.66 µM, hits read low | 0.15% of 340,000 active | AID 540267; in the data active means activity change below about -80%; inconclusive means between about -30% and that limit;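 further: parasites exposed to compound for two days anaerobically before the ATP read; on the % scale 0 is the no-effect control and ±100 the full control effect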
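Anaerobic 48 hrs incubation at 37 deg C of 100 trophozoites/well with test compounds; ATPLite 1-Step luminescence, 15-30 min RT, reports cellular ATP as viability.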
An asterisk follows results filed as active; i = inactive; ? = inconclusive; nt = no result given; ! = repeats disagree. Unless noted, the call rests on the fitted dose curve; in most records, active means well fitted curve in the direction sought with a large enough effect; inconclusive means small, poorly fitted or top-dose-only effect, or another doubt; inactive means no such curve, though single readings can be large; an effect the other way counts as inactive or inconclusive.

SMILES	ATXN2 expr inh	uPA surface inh	HepG2 viability	S2 tox	TGFb SMAD3 inh	Giardia kill
Cc1ccc(Cl)cc1N1CCN(S(=O)(=O)c2c(C)noc2C)CC1	-22%	3%	-25%	i	-15%	6
COc1cccc(CNC(=O)c2c(OC)cc(=O)n3c2CCN(C(=O)c2csc(C)n2)CC3)c1	nt	nt	nt	i	nt	nt
Cc1nn(C(C)C)c(C)c1CN1CCC(C(=O)Nc2cccc(-c3cccc(F)c3)c2)CC1	-36%	?	11µM*	i	?	-11
COc1ccc(C(C)(O)c2nc(-c3ccc(OC)nc3)cs2)cc1 (stereo not given)	1%	nt	-21%	i	-2%	nt
CCc1ccc(/C=C2\SC(=S)N(CCCC(=O)Nc3ccccc3C(=O)O)C2=O)cc1	-31%	-21%	8%	i	-2%	-2
Cc1cccc(-n2ncc3c(N4CCOCC4)ncnc32)c1	10µM*	0.79µM*	-2%	i	15%	?
COc1ccc(N(CC(=O)Nc2cccc(N(C)S(C)(=O)=O)c2)S(=O)(=O)c2ccccc2)cc1Cl	nt	-24%	-32%	i	?	8
O=C1OC(c2cccs2)=N/C1=C\c1ccc(-c2cccc(Cl)c2)o1	-14%	nt	-22%	i	2%	-10
C=C1NN(Cc2ccccc2)C(=O)N1c1ccc(OCc2ccccc2)cc1	nt	nt	1%	nt	31%	nt
COc1ccc(Cc2ccc(NC(N)=O)cc2)cc1-c1cccc(Cl)c1	4%	nt	nt	nt	nt	nt
CC(C)OCCCNC(=O)CSc1c2c(nc3ccc(Cl)cc13)CCCC2	nt	nt	-55%	nt	11µM*	nt
CCO[C@@H]1OC(C(=O)N2CCN(Cc3ccccc3)CC2)=C[C@H](c2ccc(C(F)(F)F)cc2)[C@H]1CCCO	0%	0%	-33%	?	13µM*	?
OC1(c2cccc(C(F)(F)F)c2)CCN(c2ncnc3c2[nH]c2ccc(F)cc23)CC1	6%	-8%	20µM*	i	?	21
O=C(Nc1nc(-c2cc(F)ccc2F)cs1)c1ccccn1	-21%	3%	-6%	i	-29%	-2
O=C(NC1CCCC1)c1cn(C2CCCN(Cc3ccc4c(c3)OCCO4)C2)nn1 (stereo not given)	nt	nt	nt	i	nt	nt
Cc1cccc(C(=O)N(Cc2nc(-c3ccc(Cl)cc3)no2)C(C)C)c1	?	nt	-8%	i	?	nt
O=c1oc2ccccc2c(O)c1Cc1cc(Cl)c2cccnc2c1O	?	-2%	-12%	i	1%	-14
Cc1cccc2c(N3CCCC3)nc(CNS(=O)(=O)c3ccc4ccccc4c3)nc12	nt	nt	nt	i	nt	nt
CNC[C@H](CC1CCCCC1)NC[C@H](Cc1ccccc1)NCCC12CC3CC(CC(C3)C1)C2	-26%	-5%	13µM*	16µM*	?	-11
COC(=O)c1ccc(CSC(=N)N)o1	?	-15%	-21%	?	0%	-13
COc1ccc(CNCCC(c2ccc(F)cc2)c2ccc(OC)cc2)cc1 (stereo not given)	-14%	0%	-97%	i	?	0
COc1ccc(/C=C/C(=O)c2c(C)cc(C)[nH]c2=O)c2ccccc12	?	-12%	13µM*	?	18µM*	-8
COc1ccccc1Cc1nc2ccccc2nc1SCC(=O)N1CCC(C)CC1	1%	nt	-60%	?	16µM*	nt
CCCCNCC1C(Oc2ccc(Cl)cc2)C(=O)N1c1ccccc1C (stereo not given)	-22%	3%	16µM*	i	14µM*	25
CCC1CN(Cc2cccc3nccnc23)Cc2cc(OC)ccc2O1 (stereo not given)	nt	nt	nt	i	nt	nt
SMILES	ATXN2 expr inh	uPA surface inh	HepG2 viability	S2 tox	TGFb SMAD3 inh	Giardia kill
O=C(Cc1ccc2c(c1)OCO2)NN=Cc1ccc([N+](=O)[O-])o1	?	-8%	-102%	?	10µM*	-102*
Cc1c(N2C(=O)/C(=C/c3ccc(N(C)C)cc3)N(C)C2=S)c(=O)n(-c2ccccc2)n1C	1%	1%	-13%	13µM*	-3%	9
Cc1[nH]nc2c1C(c1cc(Br)cs1)C(C#N)=C(N)O2 (stereo not given)	-39%	-12%	-65%	i	10µM*	7
Cc1ccc(NCC(=O)N/N=C/c2ccc(C(=O)O)cc2)cc1	5%	0%	-3%	i	14%	22
O=C1C=CC(=O)N1CCCCCCCCCCN1C(=O)C=CC1=O	10µM*	-8%	-28%	8.9µM*	13µM*	5
Cc1c(Cn2c(C)nc3c(C(=O)O)cc(N4CCOCC4)cc32)cccc1C(F)(F)F	-5%	nt	nt	nt	nt	nt
O=C(COC(=O)c1ccccc1OCCOc1ccccc1)Nc1ccccc1Br	nt	nt	2%	nt	6%	nt
CCCCCCCCNC(C)C(O)c1ccc(SC(C)C)cc1 (stereo not given)	25µM*!	-3%	-102%	?	?	3
COc1ccc(S(=O)(=O)N2CCCCCC2)cc1C(=O)OCC(=O)NC1CCS(=O)(=O)C1 (stereo not given)	10%	-2%	-2%	i	-15%	3
Cc1ccn2c(C(=O)NN=C3CCN(C)CC3)c(C)nc2c1	-3%	-3%	-139%	i	-5%	-8
Cc1ncc(CO)c(/C=N/Nc2ccc(C(F)(F)F)cn2)c1O	6.3µM*	4%	-16%	i	0%	-18
CCCCNC(=O)c1cccc(S(=O)(=O)N2CC3(C)CC2CC(C)(C)C3)c1 (stereo not given)	-8%	2.2µM*	-18%	i	?	9
COC(=O)C1CCCCN1Cc1ccc2c(c1)CN(Cc1cnn(-c3ccccc3)c1)CCO2 (stereo not given)	nt	nt	nt	i	nt	nt
COc1ccc(CCN2CCN(CCCc3ccccc3)CC2)cc1OC	-20%	nt	nt	nt	nt	nt
CCn1cc(/C=C/c2cc[n+](C)cc2)c2ccccc21	nt	3%	-39%	i	127%	15
Cc1ccc(NC(=O)c2ccc3c(=O)n4nc(Nc5ccccc5C)sc4nc3c2)cc1C	-31%	nt	2.8µM*	i	?	nt
Oc1ccccc1N=N/C(=N/Nc1ccccc1O)c1ccccc1	13%	13%	-3%	i	14%	?
CCc1cccc(-n2nnc(-c3nsc(NC(=O)c4cccs4)n3)c2C)c1	nt	nt	16µM*	nt	?	nt
CCOc1ccccc1-c1c2cc(O)c(=O)cc-2oc2cc(O)c(O)cc12	?	-9%	-3%	nt	2.8µM*	-10
CCOC(=O)N1CCc2c(sc(NCc3sccc3C)c2C(=O)Nc2ccc(OC)cc2OC)C1	14µM*	nt	-2%	i	-30%	nt
C=C[C@@H]1c2cc(C)ccc2N(S(=O)(=O)c2ccc(C)cc2)[C@H](c2ccc(OC(C)=O)cc2)C1(C#N)C#N	25µM*	?	6.3µM*!	?	?	17
Cc1ccc2nc3[nH]c(=O)[nH]c(=O)c3c(N)c2c1	17%	-6%	-1%	i	4%	-12
Cc1onc(C(=O)N2CCN(C(c3ccccc3)c3ccccc3)CC2)c1[N+](=O)[O-]	-9%	10µM*	-26%	i	-19%	6
C#CCOCCOCCOCCNc1nc(N2CCN(C(=O)CCCCCCCCCCNC(=O)[C@H](CCCCN)n3cc(CCO)nn3)CC2)nc(N2CCN(C(=O)CCCCCCCCCCNC(=O)[C@H](CCCCN)n3cc(C[C@@H](C)CC)nn3)CC2)n1	-24%	?	-75%	?	?	5
Cc1ccc(C(=O)c2c3ccc([N+](=O)[O-])cc3[n+]([O-])n2CCCC(N)=O)cc1	?	?	-22%	?	?	?
CCOc1ccc(-n2c(C)cc(C(=O)CCl)c2C)cc1	24µM*	-11%	-96%	nt	13µM*	1
Cc1ccc(O)c(NC(=O)c2ccc(Br)c(S(=O)(=O)N3CCCCC3)c2)c1	?	nt	14µM*	?	?	nt
CSc1ccccc1C(=O)N1CCc2ccc(NC(=O)c3ccccn3)cc2C1	nt	nt	10µM*	?	-10%	nt
